Measured values reported in PubChem BioAssay (NCATS).
Results filed as inconclusive are left out. A call without a number means that no potency is given here. The source made the active and inactive calls. Calls come from the whole dose curve; as a rule, active = well fitted inhibition curve with a large enough effect; inconclusive = small, poorly fitted or top-dose-only effect; inactive = flat fitted curve, though single readings scatter.

test: qHTS for Inhibitors of Plasmodium falciparum (HB3) proliferation (AID 504318); note: nearly all actives have a fitted effect of over 60% in size; settings: P. falciparum HB3 in erythrocytes, SYBR Green DNA, 72 h; series mostly up to 7.21 µM
Text: Plasmodium falciparum is a virulent malarial parasite that kills 1-2 million people worldwide each year. Malaria not only inflicts tremendous suffering and morbidity on the human population, but has dramatically influenced the course of civilization with profound sociological and economic implications (Shah, S. 2010). Transmitted by mosquitoes, the sporozoite form of the parasite enters the blood stream to infect hepatocytes, where they become merozoites that infect red blood cells (erythrocytes). Within erythrocytes, merozoites begin a […] cycle of growth and division, after which the parasite is released to infect new red blood cells. Gametocytes, which form within erythrocytes as well, circulate in the bloodstream and are ingested by the mosquito, thereby completing the life cycle (see CDC website). To profile malarial lines for differential chemical responses and to identify inhibitors of malarial growth, an assay that measures P. falciparum growth and replication within erythrocytes was employed. This assay uses a DNA binding fluorescent dye (SYBR Green) to detect parasite DNA following cell lysis. Because mature erythrocytes lack DNA, only Plasmodium-derived DNA is detected. The P. falciparum line cp250, derived from a malarial isolate from Cambodia, (Mu, J., et al. 2010) was added to the panel of lines, Dd2, HB3, 7G8 and GB4 in this study. Laboratory of Assay Development and Screening Technology [ADST] and NIH Chemical Genomics Center [NCGC] Boston University, Chemistry Department, Center for Chemical Methodology and Library Development [CMLD-BU] NIH National Institute of Allergy and Infectious Diseases [NIAID]
ADST Assay Protocol Summary: The 1536-well SYBR Green viability assay was based on the method of Bennett et al (2004) and described previously in 1536-well format (Yuan J., et al. 2009). For screening 3 ul culture medium was dispensed into 1536 well black clear bottom plates (Aurora Biotechnologies) using a Multidrop Combi (Thermo Fisher Scientific Inc.), 23 nL compounds in DMSO were added by a pin transfer (Cleveland, P.H. and Koutz, P.J, 2005) using a pin tool-based delivery system (Kalypsys), and 5 ul of erythrocytes infected with P. falciparum one of five lines (cp250, Dd2, HB3, 7G8 or GB4, 0.3% parasitemia, 2.5% hematocrit final concentration) were added. The plates were incubated at 37C in a humidified incubator in 5% CO2 for 72 h, and 2 ul lysis buffer (20 mM Tris HCl, 10 mM EDTA, 0.16% saponin, 1.6% triton X, 10X SYBR Green I (supplied as 10,000X final concentration by Invitrogen) was added to each well. The plates were mixed for 25 sec with gentle shaking and incubated overnight at room temperature in the dark. The following morning, fluorescence intensity at 485(14) nm excitation and 535(25) nm emission wavelengths was measured on an EnVision (Perkin Elmer) plate reader. Plate reads were normalized relative to the control inhibitor (0.29 uM artemisinin) and vehicle (DMSO) wells present on each plate and then corrected by an algorithm using vehicle-only control plates at the beginning and end of the compound plate stack. References Shah, S. (2010). The Fever: how malaria has ruled humankind for 500,000 years. New York, Sarah Crichton Books. CDC web site, http://www.cdc.gov/malaria/about/biology/index.html Mu, J., Myers, R.A., Jiang, H., Liu, S., Ricklefs, S., Waisberg, M., Chotivanich, K., Wilairatana, P., Krudsood, S., White, N.J., et Plasmodium falciparum genome-wide scans for positive selection, recombination hot spots and resistance to antimalarial drugs Nature Genetics 2010, 42, pp 268-271 Bennett TN, Paguio, M., Gligorijevic, B., Seudieu, C., Kosar, A. D., Davidson, E., and Roepe, P. D. Novel, rapid, and inexpensive cell-based quantification of antimalarial drug efficacy Antimicrobial Agents Chemother. 2004, 48(5): pp 1807-10 Yuan J, Johnson RL, Huang RL, Wichterman J, Jiang HY, Hayton K, Fidock DA, Wellems TE, Inglese J, Austin CP, Su XZ. […]
Potency is the fitted concentration of half-maximal effect.

| Structure (SMILES) | Potency |
| --- | --- |
| O=C1C=C(c2ccccc2)CCC1 | inactive |
| COC(=O)c1nnc(SC)nc1C(=O)OC | inactive |
| C[C@H]1C=CCC(=O)N[C@@H](c2ccccc2)[C@@H](C)C=CCC(=O)N[C@@H]1c1ccccc1 | 1.51 µM (active) |
| CCOC(=O)NN=C1C[C@@H](O)[C@@H](O)[C@@H]2[C@H]3C(=O)N(C4CCCCC4)C(=O)[C@@H]3CC[C@H]12 | inactive |
| C=C[C@@]1(C)CCC=C2C(=O)CCC[C@H]21 | inactive |
| CC1(OC(=O)C2CCCC2)C(=O)C=C2C=C(c3ccsc3)N(c3cccc(C#N)c3)C=C2C1=O (stereo not given) | inactive |
| COC(=O)C[C@H]1c2ccccc2C2=C(C[C@@H](C)[C@H]3C(=O)N(c4ccccc4)C(=O)[C@@H]23)N1C(=O)OC | inactive |
| O=C1CCCC(C(C(=O)OCc2ccccc2)C(=O)OCc2ccccc2)C1 (stereo not given) | inactive |
| C[C@@H]1C=CCC(=O)N[C@@H](c2ccccc2)[C@H](C)C=CCC(=O)N[C@@H]1c1ccccc1 | inactive |
| COC(=O)[C@H]1[C@H](C)[C@@]2(O)c3ccccc3N(C)[C@@]1(C)[C@H]2O | inactive |
| COC(=O)N1C2CC3(C)CC(=O)CC1(C)C3c1ccccc12 (stereo not given) | inactive |
| COC(=O)CCCC1=CC2=CC(=O)C(C)(OC(=O)c3cccs3)C(=O)C2=CN1C1CCCCC1 (stereo not given) | inactive |
| C=CCOC(=O)NC(c1ccc(F)c(F)c1)S(=O)(=O)c1ccc(Cl)cc1 (stereo not given) | inactive |
| COC(=O)C1=C(C)N(Cc2ccccc2)C(=NCc2ccccc2)NC1c1ccccc1 (stereo not given) | inactive |
| C=CC1=C2C=C(C3CC3)N(C(CO)CO)C=C2C(=O)C(C)(OC(=O)c2ccco2)C1=O (stereo not given) | inactive |
| COCCN1C(=O)C2=C(C1=O)C1N(C)c3ccccc3[C@@]13C[C@@H](CO)N=C3N2 (stereo not given in full) | inactive |
| COC(=O)C1=C(C)N(Cc2ccccc2)C(=O)NC1c1cccc(F)c1 (stereo not given) | inactive |
| COC(=O)NC(CCc1ccccc1)C(C(C)=O)C(=O)OC (stereo not given) | inactive |
| CCN1C(=O)NC(c2cccc(C(F)(F)F)c2)C(C(C)=O)=C1C (stereo not given) | inactive |
| COC1=C(C(=O)c2ccccc2)C(=O)[C@@]2(CC=C(C)C)C[C@@H]([S+](=O)([O-])c3ccccc3)C(C)(C)[C@@]1(CC=C(C)C)C2=O | 1.9 µM (active) |

| Structure (SMILES) | Potency |
| --- | --- |
| CCN1C(=O)NC(CCc2ccccc2)C(C(C)=O)=C1C (stereo not given) | inactive |
| CCOC(=O)CN1C(=O)N[C@@H](c2cccc(C(F)(F)F)c2)[C@H](C(C)=O)[C@H]1C | inactive |
| CCOC(=O)CN1C(=O)[C@@]2(CC(C)=C[C@@H](COCc3ccccc3)O2)c2ccccc21 | inactive |
| CCN1C(=O)NC(c2ccco2)C(C(C)=O)=C1C (stereo not given) | inactive |
| O=C1OC2(CCCCC2)CC2=C1[C@H]1O[C@](CCCCN3C(=O)c4ccccc4C3=O)(Cc3ccccc31)O2 | 1.9 µM (active) |
| COc1ccc(-c2nc3c(c4c2C[C@H](c2ccccc2)OC4)CN(C(=O)NCc2ccco2)CC3)c(C)c1 | inactive |
| CCOC(=O)CN1C(=O)NC(c2ccc(Br)cc2)C(C(=O)OC)=C1C (stereo not given) | inactive |
| C=C(CO[C@@H]1C=C[C@@H](c2ccccc2)O[C@@H]1CO)c1ccccc1 | inactive |
| COc1cccc([C@H]2Oc3ccc(OC)cc3C(=NOCC[C@@H]3C=C[C@H](OC(C)=O)[C@@H](COC(C)=O)O3)[C@H]2O)c1 | inactive |
| C=C(C)CCN1C(=O)NC(c2ccccc2)C(C(C)=O)=C1C (stereo not given) | inactive |
| COC(=O)CC=C[C@@H](C)[C@@H](C=NOCC[C@@H]1C=C[C@H](OC(C)=O)[C@@H](COC(C)=O)O1)NS(=O)(=O)c1ccc(C)cc1 | inactive |
| CC(CCN1CCCc2nc(C)c(C)cc21)=NO[C@@H](C)c1cc(-c2c(C)cc(C)cc2C)no1 | inactive |
| COc1cc2c(cc1OC)[C@@H]1O[C@](c3ccsc3)(C2)OC2=C1C(=O)OC1(CCCCC1)C2 | inactive |
| CC[C@H](C)[C@@H](NC(=O)O[C@H]1C(=O)c2ccc(OC)cc2O[C@@H]1c1ccc2c(c1)OCO2)C(=O)OC | inactive |
| COc1ccc(C2=CC3=C(Br)C(=O)C(C)(OC(=O)c4ccc(Cl)nc4)C(=O)C3=CO2)cc1 (stereo not given) | inactive |
| COC(=O)N[C@H](CC(C)=O)c1ccccc1 | inactive |
| CCN1C(=O)[C@@H]2[C@H]3[C@H](O)[C@H](O)CC(=NOC[C@@H](O)[C@H]4O[C@@H]5OC(C)(C)O[C@H]5[C@@H]4O)[C@@H]3CC[C@H]2C1=O | inactive |
| COc1cccc([C@H]2Oc3ccc(OC)cc3C(=NO[C@H](C)c3cn([C@H](CO)Cc4ccccc4)nn3)[C@H]2O)c1 | inactive |
| O=C(NN=C1C[C@@H](O)[C@H](O)[C@H]2[C@@H]3C(=O)N(C[C@@H]4CCCO4)C(=O)[C@@H]3CC[C@@H]12)OCc1ccccc1 | inactive |
| C[C@H]1CC[C@H]2C(=O)NC[C@H](O)CN2[C@H]1c1ccc(Br)cc1 | inactive |
